Screens deposited in PubChem by several laboratories.
This is a sample that favours compounds with a hit; in the whole collection about 3.5% have one here.
14-3-3 Bad PPI – disrupts binding of bovine 14-3-3 zeta to phospho-Bad peptide; P63103; TR-FRET 14-3-3zeta/Dy647-pBad peptide displacement, 1 h; inhibition, % at 21.7 µM; actives 0.71% (n = 220,000); AID 781;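 active = inhibition above about 70%, limit read from the data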;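 note: 0% = full 14-3-3 plus peptide FRET controls and 100% = background without 14-3-3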
Mcl1 Noxa PPI – Mcl-1/Noxa interaction inhibition; Q07820; TR-FRET Mcl-1/Noxa peptide binding, 2 h; inhibition, % at 21.7 µM; actives 1.5% (n = 220,000); AID 1022;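 active = compounds that cut the protein-peptide binding signal by more than 50% relative to plate controls in a single-dose test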;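 note: His-tagged Mcl-1 with rhodamine Noxa BH3 peptide and terbium anti-His antibody; 0% = Mcl-1 plus Noxa peptide wells and 100% = peptide-only wells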
eIF4E-4G inh – eIF4E/eIF4G interaction inhibition in translation initiation | actives 0.37% (n = 220,000) | TR-FRET eIF4E-eIF4GI(517-606) binding, 2 h | AID 782 | inhibition, % at 21.7 µM | P63073+Q04637;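 active = inhibition above about 30%, limit read from the data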;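 note: 0% = full FRET control wells and 100% = background wells lacking eIF4GI fragment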
Mcl1 Bid PPI – Mcl-1/Bid interaction inhibition; TR-FRET Mcl-1/Bid-Dy647 peptide binding, 1536-well; inhibition, % at 21.7 µM; actives 0.97% (n = 220,000); AID 1021;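 active = compounds that cut the binding signal by more than half at the single screening dose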;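 note: His-tagged Mcl-1 with europium anti-His antibody binding Bid BH3 peptide; 0% = Mcl-1 plus peptide wells and 100% = peptide-only wells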
Bim-Mcl-1 – human Bim-Mcl-1 interaction inhibition; Q07820; Bead-based flow cytometry, Bim peptide-Mcl-1 binding; inhibition, % at 10 µM; actives 0.1% (n = 190,000); AID 1009; in the data active = inhibition above about 40%;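 note: 0% = no compound tracer wells and 100% = peptide blocker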
Hck Nef HTS – blocks Nef-activated human Hck kinase | P08631 | Recombinant Hck-YEEI plus Nef, Z-Lyte FRET kinase assay | inhibition, % at 20 µM | actives 0.68% (n = 220,000);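 active = Hck-Nef kinase inhibition above about 50%, limit read from the data; inactive = inhibition below that limit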;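 note: 0% = DMSO with Hck plus Nef and 100% = Hck alone without Nef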
Target sequence (P08631 whole entry, looked up): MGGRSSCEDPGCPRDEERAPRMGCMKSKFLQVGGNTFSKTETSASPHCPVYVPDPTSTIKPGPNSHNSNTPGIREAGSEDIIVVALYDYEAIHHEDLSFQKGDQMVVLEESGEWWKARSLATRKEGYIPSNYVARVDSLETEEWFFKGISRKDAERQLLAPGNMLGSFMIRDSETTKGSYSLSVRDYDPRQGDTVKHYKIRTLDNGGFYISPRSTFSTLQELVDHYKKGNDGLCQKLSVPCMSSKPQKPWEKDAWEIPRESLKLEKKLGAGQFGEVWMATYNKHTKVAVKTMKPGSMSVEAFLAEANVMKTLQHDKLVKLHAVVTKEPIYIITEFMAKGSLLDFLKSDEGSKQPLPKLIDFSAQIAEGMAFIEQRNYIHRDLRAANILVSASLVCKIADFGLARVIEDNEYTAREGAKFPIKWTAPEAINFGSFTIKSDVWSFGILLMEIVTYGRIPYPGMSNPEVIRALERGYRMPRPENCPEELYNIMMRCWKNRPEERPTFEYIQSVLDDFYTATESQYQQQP
An asterisk follows results filed as active; [ ] = remark or other dose.

What do the screens show for `O=c1cc(CO)oc(C(Nc2ccccn2)c2cccc(F)c2)c1O` (stereo not drawn)?
14-3-3 Bad PPI: 8; Mcl1 Noxa PPI: 52*; eIF4E-4G inh: 0; Mcl1 Bid PPI: 46; Bim-Mcl-1: 0; Hck Nef HTS: 1

Results for CCc1ccc(NC(=S)NC2CC3CCC(C2)N3Cc2ccco2)cc1 (stereo not drawn) ?
14-3-3 Bad PPI: -3; Mcl1 Noxa PPI: 4; eIF4E-4G inh: -7; Mcl1 Bid PPI: 96*; Bim-Mcl-1: -5; Hck Nef HTS: -1

What do the screens show for `NC(=O)C1CC(=O)N(c2ccc(OCc3ccc(Cl)cc3)cc2)C1` (stereo not drawn)?
14-3-3 Bad PPI: -7; Mcl1 Noxa PPI: 9; eIF4E-4G inh: 1; Mcl1 Bid PPI: -16; Bim-Mcl-1: -2; Hck Nef HTS: 22

What do the screens show for `Cc1cccc(C2C3=C(Nc4[nH]n(-c5ccccc5)c(=O)c42)c2ccccc2C3=O)c1` (stereo not drawn)?
14-3-3 Bad PPI: -1; Mcl1 Noxa PPI: 65*; eIF4E-4G inh: 13; Mcl1 Bid PPI: -38; Bim-Mcl-1: -4; Hck Nef HTS: 19

How did COc1ccc(-n2nc(C)c3sc(C)nc3c2=O)cc1 do in these assays?
14-3-3 Bad PPI: -4; Mcl1 Noxa PPI: 9; eIF4E-4G inh: 2; Mcl1 Bid PPI: -9; Hck Nef HTS: 7

What do the screens show for `Cc1ccc(N=C2NC(=O)/C(=C\c3ccco3)S2)cc1`?
14-3-3 Bad PPI: -6; Mcl1 Noxa PPI: 45; eIF4E-4G inh: 3; Mcl1 Bid PPI: -28; Bim-Mcl-1: -3; Hck Nef HTS: 29

What do the screens show for `Cc1c(C)n(CC(O)CN2C(=O)c3ccccc3S2(=O)=O)c2ccccc12` (stereo not drawn)?
14-3-3 Bad PPI: 2; Mcl1 Noxa PPI: 8; eIF4E-4G inh: 10; Mcl1 Bid PPI: -27; Bim-Mcl-1: -2; Hck Nef HTS: -2

What do the screens show for `Cc1cccc2sc(NNC(=O)c3cc(=O)c4ccccc4o3)nc12`?
14-3-3 Bad PPI: -13; Mcl1 Noxa PPI: 37; eIF4E-4G inh: -3; Mcl1 Bid PPI: -56; Bim-Mcl-1: -5; Hck Nef HTS: -8

What do the screens show for `CCc1ccc(S(=O)(=O)/N=C2/C=C(Sc3ncn[nH]3)C(=O)c3ccccc32)cc1`?
14-3-3 Bad PPI: 84*[fluorescence artefact?]; Mcl1 Noxa PPI: 101*; eIF4E-4G inh: 32*[fluorescence artefact?]; Mcl1 Bid PPI: 40; Bim-Mcl-1: 1; Hck Nef HTS: -3

Results for COc1cc(/C=C2\SC(=S)N(CC(=O)NC3=NCCS3)C2=O)cc(OC)c1OC ?
14-3-3 Bad PPI: -12; Mcl1 Noxa PPI: 12; eIF4E-4G inh: 0; Mcl1 Bid PPI: 0; Bim-Mcl-1: 0; Hck Nef HTS: 22

Results for O=C1OC(C(=O)NCc2ccccc2)Cc2ccccc21 (stereo not drawn) ?
14-3-3 Bad PPI: 74*; Mcl1 Noxa PPI: -1; eIF4E-4G inh: 0; Mcl1 Bid PPI: -30; Bim-Mcl-1: 0; Hck Nef HTS: 0

What do the screens show for `C/C(N)=C(/C#N)C(=O)COC(=O)c1ccccc1C(=O)c1ccc(C)cc1`?
14-3-3 Bad PPI: -3; Mcl1 Noxa PPI: 15; eIF4E-4G inh: 1; Mcl1 Bid PPI: -23; Bim-Mcl-1: 0; Hck Nef HTS: -11

How did O=C1c2ccccc2-c2onc3c(Oc4ccccc4)cc(O)c1c23 do in these assays?
14-3-3 Bad PPI: 10; Mcl1 Noxa PPI: 59*; eIF4E-4G inh: 7; Mcl1 Bid PPI: -23; Bim-Mcl-1: 28; Hck Nef HTS: -1

Results for CCc1nnc(NC(=O)CSc2nnc(-c3ccoc3C)n2-c2cccc(C)c2)s1 ?
14-3-3 Bad PPI: 3; Mcl1 Noxa PPI: -9; eIF4E-4G inh: -4; Mcl1 Bid PPI: -18; Bim-Mcl-1: -3; Hck Nef HTS: 1

How did O=C(Nc1cccc(S(=O)(=O)N2CCOCC2)c1)c1ccc2ccccc2n1 do in these assays?
14-3-3 Bad PPI: 4; Mcl1 Noxa PPI: 24; eIF4E-4G inh: -13; Mcl1 Bid PPI: 33; Hck Nef HTS: 4

Results for COc1ccc(N2CCN(C(C)C(=O)N3CCCC3)CC2)cc1 (stereo not drawn) ?
14-3-3 Bad PPI: 79*; Mcl1 Noxa PPI: 29; eIF4E-4G inh: 10; Mcl1 Bid PPI: 20; Bim-Mcl-1: -1; Hck Nef HTS: 12

How did NS(=O)(=O)c1cc2c(cc1Cl)NC(Cc1ccccc1)NS2(=O)=O (stereo not drawn) do in these assays?
14-3-3 Bad PPI: -3; Mcl1 Noxa PPI: -6; eIF4E-4G inh: -2; Mcl1 Bid PPI: 97*; Hck Nef HTS: -4

How did O=C(O)c1ccc(Oc2cccc([N+](=O)[O-])c2)cc1C(=O)O do in these assays?
14-3-3 Bad PPI: 74*; Mcl1 Noxa PPI: 10; eIF4E-4G inh: -3; Mcl1 Bid PPI: 10; Bim-Mcl-1: 0; Hck Nef HTS: 1

How did CC(C)n1nnnc1SCC(=O)N1CCN(C(=O)c2ccco2)CC1 do in these assays?
14-3-3 Bad PPI: 0; Mcl1 Noxa PPI: 3; eIF4E-4G inh: -2; Mcl1 Bid PPI: 4; Bim-Mcl-1: 93*; Hck Nef HTS: 1

How did CC1CCCCC1NC(=O)c1ccc2c(c1)[nH]c(=O)n2C1CCCC1 (stereo not drawn) do in these assays?
14-3-3 Bad PPI: -2; Mcl1 Noxa PPI: 82*; eIF4E-4G inh: -5; Mcl1 Bid PPI: 8; Bim-Mcl-1: -4; Hck Nef HTS: 2

How did O=C(CSc1nnc(-c2ccccc2F)n1C1CC1)Nc1cccnc1Cl do in these assays?
14-3-3 Bad PPI: -5; Mcl1 Noxa PPI: -12; eIF4E-4G inh: 18; Mcl1 Bid PPI: -18; Bim-Mcl-1: -2; Hck Nef HTS: 6

Results for COc1ccc(NC(=O)C(=O)NCCN2CCN(C(=O)c3cccs3)CC2)cc1 ?
14-3-3 Bad PPI: 8; Mcl1 Noxa PPI: 62*; eIF4E-4G inh: -7; Mcl1 Bid PPI: -1; Bim-Mcl-1: -2; Hck Nef HTS: 0

Results for O=C(NCc1ccco1)/C(=C/c1cccnc1)NC(=O)c1cccc(Br)c1 ?
14-3-3 Bad PPI: 77*[fluorescence artefact?]; Mcl1 Noxa PPI: -4; eIF4E-4G inh: -4; Mcl1 Bid PPI: -2; Bim-Mcl-1: -1; Hck Nef HTS: -1

How did CC(CN1CCN(C)CC1)OC(=O)c1cccc(Cl)c1 (stereo not drawn) do in these assays?
14-3-3 Bad PPI: 1; Mcl1 Noxa PPI: 32; eIF4E-4G inh: 2; Mcl1 Bid PPI: -13; Hck Nef HTS: 20

What do the screens show for `O=C(COc1ccccc1C(=O)c1cnn(-c2ccccc2)c1)Nc1ccccc1`?
14-3-3 Bad PPI: 84*[fluorescence artefact?]; Mcl1 Noxa PPI: 24; eIF4E-4G inh: 0; Mcl1 Bid PPI: 6; Bim-Mcl-1: 0; Hck Nef HTS: 0

What do the screens show for `COc1ccc(CCNC(=O)c2cc(-c3ccccn3)nc3c(Cl)cccc23)cc1OC`?
14-3-3 Bad PPI: -10; Mcl1 Noxa PPI: 8; eIF4E-4G inh: 3; Mcl1 Bid PPI: -25; Bim-Mcl-1: 88*; Hck Nef HTS: 24

What do the screens show for `CC(Sc1nncs1)C(=O)NCC(=O)Nc1ccc(F)c(F)c1F` (stereo not drawn)?
14-3-3 Bad PPI: -9; Mcl1 Noxa PPI: 14; eIF4E-4G inh: 2; Mcl1 Bid PPI: -25; Bim-Mcl-1: -1; Hck Nef HTS: 19

Results for CCCNC(=O)c1ccc(Cn2c(=S)[nH]c3c([nH]c4ccc(OC)cc43)c2=O)cc1 ?
14-3-3 Bad PPI: 7; Mcl1 Noxa PPI: 60*; eIF4E-4G inh: -7; Mcl1 Bid PPI: -1; Bim-Mcl-1: -16; Hck Nef HTS: 9

How did CCCCCCC(=O)Nc1ccc(C(=O)N2CCCC2)cc1 do in these assays?
14-3-3 Bad PPI: 5; Mcl1 Noxa PPI: 10; eIF4E-4G inh: 3; Mcl1 Bid PPI: -13; Bim-Mcl-1: -2; Hck Nef HTS: -2

How did COc1cccc(Cn2cc(C(=O)NCCN(C)C)nn2)c1 do in these assays?
14-3-3 Bad PPI: -3; Mcl1 Noxa PPI: 10; eIF4E-4G inh: 1; Mcl1 Bid PPI: -1; Bim-Mcl-1: -2; Hck Nef HTS: 24
